# PubChem BioAssay
# Inconclusive results are not listed. Activity calls are given as the source filed them.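 The calls were made as follows, unless noted: active = normalized viability below 100% at a tested concentration; inactive = the rest.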
# Legend:
# [1] = growth inhibition of DIPG glioma cells, dose response, cell-based, SU-DIPG-XVII, MIPE5.0, CellTiter-Glo, qHTS (AID 1347060; cut-off not given, nearly all actives have AC50 up to about 26 µM;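 also: cells exposed to compound for 48 hours before viability readout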); details: SU-DIPG-XVII viability, CellTiter-Glo ATP luminescence
# [2] = growth inhibition of DIPG glioma cells, dose response, cell-based, JHH-DIPG-1, MIPE4.0, CellTiter-Glo, qHTS (AID 1347062; cut-off not given, nearly all actives have AC50 up to about 27 µM;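 also: cells exposed to compound for two days before readout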); details: JHH-DIPG-1 viability, CellTiter-Glo ATP luminescence
# [3] = growth inhibition of DIPG glioma cells, dose response, cell-based, SU-DIPG-XIII, MIPE5.0, CellTiter-Glo, qHTS (AID 1347064; cut-off not given, nearly all actives have AC50 up to about 23 µM;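 also: cells exposed to compound for 48 hours before the viability read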); details: SU-DIPG-XIII viability, CellTiter-Glo ATP luminescence
# [4] = viability loss in pontine glioma line – cell-based, SU-DIPG-XXV, MIPE5.0, CellTiter-Glo, qHTS, dose response (AID 1347065; cut-off not given, nearly all actives have AC50 up to about 26 µM;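 also: cells exposed to compound for 48 hours before ATP readout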); details: CellTiter-Glo ATP luminescence
# [5] = SU-DIPG-VI glioma cell viability, MIPE4.0 library, CellTiter-Glo luminescence, qHTS (AID 1347066; cut-off not given, nearly all actives have AC50 up to about 30 µM;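 also: cells exposed to compound for 48 hours before readout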); details: CellTiter-Glo ATP luminescence
# [6] = JHH-DIPG-1 glioma cell viability, MIPE5.0 library, CellTiter-Glo luminescence, qHTS (AID 1347067; cut-off not given, nearly all actives have AC50 up to about 26 µM;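 also: cells exposed to compound for 48 hours before readout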); details: JHH-DIPG-1 glioma viability, CellTiter-Glo ATP luminescence
# [7] = SU-DIPG-XXV glioma cell viability, MIPE5.0 library, qHTS (AID 1347068; cut-off not given, nearly all actives have IC50 up to about 30 µM;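 also: cells exposed to compound for 48 hours before viability readout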)
# [8] = sensitizers of A549 cells to miR-34 induction, primary screen, imaging, A549 dox-inducible miR-34, nuclei and caspase counts (AID 1347080;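 active = compounds whose cell count with miR-34 switched on is under 0.7 times the count with it off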); details: A549 miR-34 inducible, Hoechst nuclei count, 48 h
# [9] = modifiers of HSF1 nuclear foci, imaging, Selleck Cancer Library (AID 1347162; in the data active = plate-normalised HSF1 focus index below about 0.46); details: human cells, at 10 µM; SSMD: measured here: HSF1 foci SSMD mean; cell count: measured here: cell number; plate-normalised HSF1 focus index: stronger effect = lower value
# [10] = survival rescue of mitochondrial mutant cells in low glucose, primary screen, MELAS cybrids, Rieske KO mouse fibroblasts, CellTiter-Glo (AID 1508586;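 active = mean z-score across replicates of 1.96 or higher in either the MELAS or the Rieske mutant cell line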;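 also: z relative to plate mean and SD of compound and empty wells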)
# [11] = ovarian cancer cell viability with rucaparib, profiling panel, oncology-focused library, rucaparib conditional (AID 1508598); details: patient-derived ovarian cancer cells, CellTiter-Glo viability, 144 h, stronger effect = lower value
# [12] = LFS_MB_P medulloblastoma growth inhibition, cell-based, chromothripsis tumors, cisplatin or BGB combos (AID 1671449; in the data active = inhibition above about 80%;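 also: cells exposed for 96 hours; 0% = vehicle DMSO and 100% = killing by high DMSO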); details: LFS_MB_P medulloblastoma cells
# [13] = HDN33 neuroblastoma growth inhibition, cell-based, chromothripsis tumors, cisplatin or BGB combos (AID 1671450; in the data active = inhibition above about 80%;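 also: cells exposed to compound for four days; 0% = vehicle DMSO and 100% = cell killing by high DMSO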); details: HDN33 neuroblastoma cells, stronger effect = higher value
# [14] = ICB984 medulloblastoma cell growth inhibition, synergistic combos for chromothripsis tumors, cisplatin or BGB combos (AID 1671451; call rule not given here;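 also: cells exposed for 96 hours before readout; 0% = vehicle DMSO and 100% = killing by high DMSO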); details: ICB984 medulloblastoma cells, drug combinations, stronger effect = higher value
# [15] = HTB85 osteosarcoma cell growth inhibition, synergistic combos for chromothripsis tumors, BGB or cisplatin IC20 combos (AID 1671453; in the data active = inhibition above about 80%;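 also: cells exposed for 96 hours before readout; 0% = vehicle DMSO and 100% = high DMSO killing control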); details: HTB85 osteosarcoma cells, drug combinations, stronger effect = higher value
# [16] = MDA-MB-436 breast carcinoma cell growth inhibition, synergistic combos for chromothripsis tumors, BGB or cisplatin combos (AID 1671458; call rule not given here;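 also: cells exposed for 96 hours; 0% = vehicle DMSO and 100% = killing by high DMSO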); details: MDA-MB-436 breast carcinoma growth inhibition, drug combinations, stronger effect = higher value
# [17] = growth inhibition of BT084 medulloblastoma cells, cell-based, ICGC_MB145, cisplatin and BGB IC40 combos (AID 1671461; in the data active = inhibition above about 80%;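 also: cells exposed to drugs for 96 hours; 0% = vehicle DMSO and 100% = high DMSO full killing control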); details: drug combinations, stronger effect = higher value
# [18] = growth inhibition of RCMB18 medulloblastoma cells, cell-based, cisplatin and BGB IC40 combos (AID 1671462; in the data active = inhibition above about 80%;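 also: cells exposed to compound for four days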); details: stronger effect = higher value
# [19] = growth inhibition of CRL1545 osteosarcoma cells, cell-based, cisplatin and BGB IC20 combos (AID 1671464; in the data active = inhibition above about 80%;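 also: cells exposed to compound for 96 hours before readout; 0% = vehicle DMSO and 100% = high DMSO killing control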); details: stronger effect = higher value
# [20] = measured here: with BGB IC20 combination, at 0.5 µM
# [21] = measured here: with cisplatin IC20 combination, at 0.5 µM
smiles,measurement,setting,value
Nc1ccccc1NC(=O)c1ccc(CNc2nccc(-c3cccnc3)n2)cc1,AC50,[1],2630 nM (active)
same,AC50,[2],1480 nM (active)
same,AC50,[3],1480 nM (active)
same,AC50,[4],590 nM (active)
same,AC50,[5],1180 nM (active)
same,AC50,[6],1180 nM (active)
same,IC50,[7],2630 nM (active)
same,fold change,"[8]; stronger effect = lower value, cell number ratio, induced over uninduced",1.16 (inactive)
same,fold change,[8]; measured here: relative caspase fold change +Dox/-Dox,0.733
same,cell count,"[8]; measured here: total cells with miR-34 induction, stronger effect = lower value",1740
same,cell count,[8]; measured here: total cells without miR-34 induction,1500
same,SSMD,[9],2.12
same,cell count,[9],7260
same,plate-normalised HSF1 focus index,[9],1.13 (inactive)
same,z-score,"[10]; MELAS cybrid survival, CellTiter-Glo 48 h, stronger effect = higher value",-0.546 (inactive)
same,z-score,"[10]; Rieske KO mouse fibroblast survival, CellTiter-Glo 72 h",-2.11
same,viability,"[11]; at 0.000305 µM, OCI-C5x cells, with rucaparib 10 µM, 100% = cells with rucaparib alone",107% (inactive)
same,viability,"[11]; at 0.000305 µM, OCI-C5x cells, without rucaparib",111% (inactive)
same,viability,"[11]; at 0.000305 µM, OCI-P5x cells, with rucaparib 20 µM, 100% = cells with rucaparib alone",122% (inactive)
same,viability,"[11]; at 0.000305 µM, OCI-P5x cells, without rucaparib",119% (inactive)
same,viability,"[11]; at 0.00122 µM, OCI-C5x cells, with rucaparib 10 µM, 100% = cells with rucaparib alone",112% (inactive)
same,viability,"[11]; at 0.00122 µM, OCI-C5x cells, without rucaparib",110% (inactive)
same,viability,"[11]; at 0.00122 µM, OCI-P5x cells, with rucaparib 20 µM, 100% = cells with rucaparib alone",110% (inactive)
same,viability,"[11]; at 0.00122 µM, OCI-P5x cells, without rucaparib",116% (inactive)
same,viability,"[11]; at 0.00488 µM, OCI-C5x cells, with rucaparib 10 µM, 100% = cells with rucaparib alone",118% (inactive)
same,viability,"[11]; at 0.00488 µM, OCI-C5x cells, without rucaparib",115% (inactive)
same,viability,"[11]; at 0.00488 µM, OCI-P5x cells, with rucaparib 20 µM, 100% = cells with rucaparib alone",107% (inactive)
same,viability,"[11]; at 0.00488 µM, OCI-P5x cells, without rucaparib",108% (inactive)
same,viability,"[11]; at 0.0195 µM, OCI-C5x cells, with rucaparib 10 µM, 100% = cells with rucaparib alone",119% (inactive)
same,viability,"[11]; at 0.0195 µM, OCI-C5x cells, without rucaparib",117% (inactive)
same,viability,"[11]; at 0.0195 µM, OCI-P5x cells, with rucaparib 20 µM, 100% = cells with rucaparib alone",101% (inactive)
same,viability,"[11]; at 0.0195 µM, OCI-P5x cells, without rucaparib",96.7% (active)
same,viability,"[11]; at 0.0781 µM, OCI-C5x cells, with rucaparib 10 µM, 100% = cells with rucaparib alone",110% (inactive)
same,viability,"[11]; at 0.0781 µM, OCI-C5x cells, without rucaparib",101% (inactive)
same,viability,"[11]; at 0.0781 µM, OCI-P5x cells, with rucaparib 20 µM, 100% = cells with rucaparib alone",103% (inactive)
same,viability,"[11]; at 0.0781 µM, OCI-P5x cells, without rucaparib",94.4% (active)
same,viability,"[11]; at 0.313 µM, OCI-C5x cells, with rucaparib 10 µM, 100% = cells with rucaparib alone",67.3% (active)
same,viability,"[11]; at 0.313 µM, OCI-C5x cells, without rucaparib",71.1% (active)
same,viability,"[11]; at 0.313 µM, OCI-P5x cells, with rucaparib 20 µM, 100% = cells with rucaparib alone",72% (active)
same,viability,"[11]; at 0.313 µM, OCI-P5x cells, without rucaparib",77.1% (active)
same,viability,"[11]; at 1.25 µM, OCI-C5x cells, with rucaparib 10 µM, 100% = cells with rucaparib alone",6.09% (active)
same,viability,"[11]; at 1.25 µM, OCI-C5x cells, without rucaparib",5.69% (active)
same,viability,"[11]; at 1.25 µM, OCI-P5x cells, with rucaparib 20 µM, 100% = cells with rucaparib alone",15.2% (active)
same,viability,"[11]; at 1.25 µM, OCI-P5x cells, without rucaparib",19.7% (active)
same,viability,"[11]; at 5 µM, OCI-C5x cells, with rucaparib 10 µM, 100% = cells with rucaparib alone",5.71% (active)
same,viability,"[11]; at 5 µM, OCI-C5x cells, without rucaparib",5.7% (active)
same,viability,"[11]; at 5 µM, OCI-P5x cells, with rucaparib 20 µM, 100% = cells with rucaparib alone",9.81% (active)
same,viability,"[11]; at 5 µM, OCI-P5x cells, without rucaparib",8.93% (active)
same,inhibition,"[12]; at 0.5 µM, stronger effect = higher value",2.35% (inactive)
same,inhibition,"[12]; measured here: combination with BGB IC20, at 0.005 µM",-20.9%
same,inhibition,"[12]; measured here: combination with BGB IC40, at 0.005 µM",-59.1%
same,inhibition,"[12]; measured here: combination with BGB IC40, at 0.05 µM",-23.9%
same,inhibition,"[12]; measured here: combination with cisplatin, at 0.5 µM, stronger effect = higher value",45.4%
same,inhibition,"[12]; measured here: combination with cisplatin, at 5 µM, stronger effect = higher value",109%
same,inhibition,"[13]; BGB combo, at 5 µM",98.8%
same,inhibition,[13]; at 0.5 µM,51.5% (inactive)
same,inhibition,"[13]; cisplatin combo, at 5 µM",100%
same,inhibition,[13]; [20],59.9%
same,inhibition,[13]; [21],50.6%
same,inhibition,"[13]; single agent, at 5 µM",99.4%
same,inhibition,"[14]; BGB IC20 combo, at 0.005 µM",8.79%
same,inhibition,"[14]; BGB IC40 combo, at 0.005 µM",19.9%
same,inhibition,"[14]; BGB IC40 combo, at 0.05 µM",92.5%
same,inhibition,[14]; at 0.5 µM,-29.5% (inactive)
same,inhibition,"[14]; cisplatin combo, at 0.05 µM",92.7%
same,inhibition,"[14]; cisplatin combo, at 0.5 µM",-33.3%
same,inhibition,"[14]; cisplatin combo, at 5 µM",-7.7%
same,inhibition,"[14]; measured here: 5 uM single agent, at 5 µM",-12.8%
same,inhibition,[15]; at 0.5 µM,18.4% (inactive)
same,inhibition,"[15]; measured here: with BGB IC20, at 0.5 µM",20.6%
same,inhibition,"[15]; measured here: with BGB IC20, at 5 µM",98.9%
same,inhibition,"[15]; measured here: with cisplatin IC20, at 0.5 µM",17.4%
same,inhibition,"[15]; measured here: with cisplatin IC20, at 5 µM",99.2%
same,inhibition,"[15]; single agent, at 5 µM",99.2%
same,inhibition,[16]; at 0.5 µM,23.7% (inactive)
same,inhibition,"[16]; measured here: BGB combination, at 0.5 µM",20.7%
same,inhibition,"[16]; measured here: BGB combination, at 5 µM",64.6%
same,inhibition,"[16]; measured here: cisplatin combination, at 0.5 µM",9.8%
same,inhibition,"[16]; measured here: cisplatin combination, at 5 µM",64%
same,inhibition,[17]; at 0.5 µM,50.1% (inactive)
same,inhibition,"[17]; cisplatin combination, at 0.5 µM",50.8%
same,inhibition,"[17]; cisplatin combination, at 5 µM",83.4%
same,inhibition,"[17]; measured here: BGB IC40 combination 0.05 uM, at 0.05 µM",-5.63%
same,inhibition,"[17]; single agent, at 5 µM",99.8%
same,inhibition,[18]; at 0.5 µM,56.4% (inactive)
same,inhibition,"[18]; cisplatin combo, at 5 µM",95.3%
same,inhibition,"[18]; measured here: BGB IC40 combination, at 0.05 µM",-6.4%
same,inhibition,"[18]; measured here: combination with cisplatin, at 0.5 µM",76.3%
same,inhibition,"[18]; single agent, at 5 µM",94.7%
same,inhibition,[19]; at 0.5 µM,66.9% (inactive)
same,inhibition,[19]; [20],49.6%
same,inhibition,[19]; [21],75.1%
same,inhibition,"[19]; single agent, at 0.05 µM",31.7%
same,inhibition,"[19]; single agent, at 5 µM",90.8%
